Experimental data reported in PubChem BioAssay (Tox21).
Inconclusive results are not listed. A number with no mark means an inactive call. Activity calls are given as the source filed them. The call rests on the fitted dose curve; in most records, active means well fitted inhibition curve with a large enough effect in the repeat runs; inconclusive means weak or mixed curves; inactive means no such curve, though single readings can be large or run the other way.

Test: qHTS assay to identify small molecule antagonists of the thyroid receptor (TR) signaling pathway (AID 743065); further: nearly all actives have a fitted effect of over 55% in size
Conditions: GH3.TRE-Luc, T3-stimulated luciferase inhibition, 23.5 h; series mostly up to 70.3 µM; activity, negative = inhibition: at the top concentration
Source text: U.S. Tox21 Program National Center for Advancing Translational Sciences [NCATS] NIH Chemical Genomics Center [NCGC] U.S. Environmental Protection Agency [EPA] National Institutes of Environmental Health Sciences [NIEHS] National Toxicology Program [NTP] U.S. Food and Drug Administration [FDA] Tox21 Assay Overview: Thyroid receptor (TR), a nuclear hormone receptor, plays an important role in development, proliferation, differentiation, metabolism, brain function, and cardiovascular system. […] To profile the Tox21 10K compound library in TR signaling, a cell-based GH3-TRE-Luc assay (GH3.TRE-Luc cell line, developed by the laboratory of Dr. Albertinka J. Murk, Wageningen University) was used to measure the inhibition of TR. GH3 (rat pituitary tumor) cells stably expressing a TR activity sensor consisting of two TR response elements and a luciferase reporter gene.
Tox21 Assay Protocol Summary: GH3.TRE-Luc cells were dispensed at 1500 cells/4 uL/well into 1536-well white solid bottom plates using a Multidrop Combi dispenser (Thermo Fisher Scientific Inc., Waltham, MA). After the assay plates were incubated at 37 C for 4 hours, 23 nL of library compound or DMSO controls was transferred to the assay plates by a pintool station (Kalypsys, San Diego, CA), followed by addition of 1 ul of T3 (1 nM, final concentration in the wells) to stimulate TR transactivation. The assay plates were incubated at 37 C for 23.5 h, and then 1 uL of CellTiter-Fluor reagent (Promega, Madision, WI) of measuring cytotoxicity was added to each well using a Bioraptr Flying Reagent Dispenser (FRD) workstation (Beckman Coulter, Indianapolis, IN, USA). The plates were incubated at 37 C and 5% CO2 for additional 30 min, and fluorescence intensity was measured by a ViewLux plate reader (PerkinElmer, Shelton, CT). For measuring luciferase reporter gene activity, 4 uL of ONE-Glo Luciferase Assay reagent (Promega) was added to each well using a Bioraptr FRD (Beckman Coulter), followed by 30 min incubation at room temperature. The luminescence intensity of plates was recorded by a ViewLux plate reader (PerkinElmer, Shelton, CT).
On the % scale 0 is the no-effect control and ±100 the full control effect; potency means the concentration at half of the fitted maximal effect.

| SMILES | Potency | activity, negative = inhibition |
| --- | --- | --- |
| CC(C)(C)c1cc(CO)cc(C(C)(C)C)c1O | 62.3 µM (active) |  |
| Oc1ccc(O)c2c(O)cccc12 |  | -6.91% |
| CCCCCCCCCC(=O)OCC |  | 9.76% |
| CN1CCC[C@@H]1c1cccnc1 |  | 9.98% |
| CC1=CC(=O)/C(=C(/C)O)C(=O)O1 |  | 16.8% |
| O=C=NC1CCC(CC2CCC(N=C=O)CC2)CC1 (stereo not given) |  | -0.0153% |
| Cc1cc(NC(=O)C(=O)O)cc(C)c1Oc1ccc(O)c2c1CCC2 |  | 38.6% |
| NC(N)=NN=C(/C=C/c1ccc([N+](=O)[O-])o1)/C=C/c1ccc([N+](=O)[O-])o1 | 1.5 µM (active) |  |
| O=C(O)/C=C/c1cnc[nH]1 |  | 46.4% |
| Oc1ccc(Sc2ccc(O)cc2)cc1 | 51 µM (active) |  |
| CC[C@H](C)[C@@H](C(=O)O)n1sc2ccccc2c1=O |  | -22.8% |
| CC(C)CC=O |  | 6.01% |
| OC(CCN1CCCCC1)(c1ccccc1)C1CCCCC1 (stereo not given) |  | -14.3% |
| N[C@H]1C(O)O[C@H](CO)[C@H](O)[C@@H]1O (stereo not given in full) |  | -1.35% |
| ClC(Cl)(Cl)c1ccc(C(Cl)(Cl)Cl)cc1 |  | -14.1% |
| CC(=O)OCCc1ccccc1 |  | 15.1% |
| Cc1ccccc1N=Nc1ccc(N=Nc2c(O)ccc3ccccc23)c(C)c1 |  | 1.17% |
| NCCCN(CCO)CCO |  | 4.85% |
| O=C(O)C(c1ccc(Cl)cc1)c1ccc(Cl)cc1 |  | 13.5% |
| CC(=O)O[C@@H]1C(=O)O[C@@H]2[C@H]1OC(=O)[C@@H]2OC(C)=O |  | 8.46% |

| SMILES | Potency | activity, negative = inhibition |
| --- | --- | --- |
| C[Si](C)O[Si](C)(C)O[Si](C)(C)O[Si](C)C |  | 5.63% |
| O=C(O)COC(=O)Cc1ccccc1Nc1c(Cl)cccc1Cl |  | -13.8% [at 32.5 µM] |
| O=c1c2ccccc2nnn1CCl |  | 0.024% |
| CC1(C)CCC(C)(C)c2cc(NC(=O)c3ccc(C(=O)O)cc3)ccc21 | 21.1 µM (active) |  |
| CCCCCCCCCCCCCCC1CO1 (stereo not given) |  | 6.4% |
| c1ccc(CNCc2ccccc2)cc1 |  | -4.2% |
| C=CCCCCCC |  | 38.3% |
| CNCC[C@@H](Oc1ccccc1C)c1ccccc1 | 23.7 µM (active) |  |
| CCCCOC(O)CC (stereo not given) |  | 2.78% |
| O=C(O)C1CCC(C(=O)O)CC1 (stereo not given) |  | 5.97% |
| Nc1nc(CC(=O)O)cs1 |  | -1.02% [at 95 µM] |
| CCCCCc1ccc(N)cc1 |  | -19.8% |
| O=C(Cl)c1c(Cl)cccc1Cl |  | -0.174% [at 95 µM] |
| C=CC(=O)OCCOC(=O)CCC(=O)O |  | 10.2% |
| CC[C@]12CCCN3CCc4c(n(c5ccccc45)C(=O)C1)[C@@H]32 | 7.17 µM (active) |  |
| CCN(CCO)CCCC(C)Nc1ccnc2cc(Cl)ccc12 (stereo not given) |  | -6.18% |
| c1ccc(OCc2ccc(CCCN3CCOCC3)cc2)cc1 | 21.1 µM (active) |  |
| O=C(Cl)c1ccc([N+](=O)[O-])cc1 |  | 65.2% |
| COC(=O)C(C)=O |  | -4.37% [at 95 µM] |
| C=CC(=O)OCC(C)OCC(C)OCC(C)OC(=O)C=C (stereo not given) | 24.3 µM (active) |  |
